Compounds with a hit are over-represented: about 12% of the library has one in this group of screens.
PLK1 PBD block: inhibitors of human PLK1 polo-box domain binding; Plk1 PBD binding of FITC phosphopeptide, fluorescence polarization; AID 720504; P53350; 360,000 tested, 2.8% active; Potency, µM, inactives show max response, negative = inhibition, usual class: inhibitors; note: potency is the fitted concentration of half-maximal effect; series mostly up to about 57 µM; % is set by controls: 0 for no effect and ±100 for the full control effect; nearly all actives have a fitted effect of over 65% in size
HP1b chromo inh: inhibitors of HP1-beta chromodomain binding to methylated histone tails | Potency, µM (series often up to 114 µM), for inactives: at the top dose activity change, negative = inhibition, most hits filed as inhibitors | AlphaScreen HP1-beta / biotin-H3K9me3 peptide binding | P83916 | 390,000 tested, 0.56% active | AID 540317; note: potency is the fitted concentration of half-maximal effect; nearly all actives have a fitted effect of over 70% in size
Target sequence (P83916 whole entry, looked up): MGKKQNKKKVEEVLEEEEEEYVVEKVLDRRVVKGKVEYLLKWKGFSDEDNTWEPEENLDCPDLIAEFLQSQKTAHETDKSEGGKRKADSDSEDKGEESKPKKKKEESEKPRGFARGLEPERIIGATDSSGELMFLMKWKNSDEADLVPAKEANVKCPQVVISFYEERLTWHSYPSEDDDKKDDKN
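HP1-beta protein (50 nM final) preincubated 30 min at room temperature with biotinylated H3(1-18)K9me3 peptide (50 nM) in PBS pH 7.4, 0.01% Tween-20, then compound added for 30 min. AlphaScreen streptavidin donor/nickel chelate acceptor beads (10 ug/mL final), 30 min dark, luminescence read.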
Sfp inh: Sfp phosphopantetheinyl transferase inhibition; Potency, µM, without a hit: largest response in the series, negative = inhibition, hits mostly inhibitors; 310,000 tested, 3.5% active; AID 1490; Q9F4F7; Biochemical Sfp PPTase activity, qHTS;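 note: the enzyme is Sfp with the accession as filed and its product quenches rhodamine fluorescence; potency is the fitted concentration of half-maximal effect; 0% = enzyme reaction without inhibitor and -100% = no enzyme wells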
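Fluorescence-quenching assay: 15 nM Sfp-PPTase preincubated 15 min at room temperature with compound, then 5 uM rhodamine-CoA and 12.5 uM BHQ-2-labelled YbbR peptide added. Fluorescence (ex 525/em 598 nm) read at start and after 30 min; difference gives rate.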
JMJD2A Tudor: blocks the human JMJD2A Tudor domain; O75164; AlphaScreen JMJD2A-Tudor / H3K4me3 peptide binding; Potency, µM (doses to about 114 µM), for the others: at the top dose activity change, negative = inhibition, usual class: inhibitors; 390,000 tested, 4.4% active; note: potency is the fitted concentration of half-maximal effect; % is set by controls: 0 for no effect and ±100 for the full control effect; nearly all actives have a fitted effect of over 50% in size
BAZ2B block: inhibitors of human BAZ2B bromodomain; AID 504333; AlphaScreen BAZ2B-H3K14Ac peptide displacement; Potency, µM (highest dose often 114 µM), for inactives: at the top dose activity change, negative = inhibition, most hits filed as inhibitors; 360,000 tested, 4.4% active; note: potency is the fitted concentration of half-maximal effect; % is set by controls: 0 for no effect and ±100 for the full control effect; nearly all actives have a fitted effect of over 60% in size
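BAZ2B 50 nM plus b-H3(5-23)K14Ac 50 nM, PBS pH 7.4/0.01% Tween-20, 30 min RT; compound added (max 110 uM), 30 min RT; streptavidin donor/Ni-chelate acceptor beads 10 ug/mL final, 20 min dark; AlphaScreen read.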
G9a block: inhibitors of human histone lysine methyltransferase G9a; Q96KQ7; G9a H3K9 monomethylation, AlphaScreen, 2 h; Potency, µM (highest dose often 102 µM), for inactives: at the highest dose activity, negative = inhibition, hits mostly inhibitors; 350,000 tested, 8.8% active; AID 504332; note: potency is the fitted concentration of half-maximal effect; % is set by controls: 0 for no effect and ±100 for the full control effect; nearly all actives have a fitted effect of over 75% in size
Target sequence (Q96KQ7 913-1193 limits assumed): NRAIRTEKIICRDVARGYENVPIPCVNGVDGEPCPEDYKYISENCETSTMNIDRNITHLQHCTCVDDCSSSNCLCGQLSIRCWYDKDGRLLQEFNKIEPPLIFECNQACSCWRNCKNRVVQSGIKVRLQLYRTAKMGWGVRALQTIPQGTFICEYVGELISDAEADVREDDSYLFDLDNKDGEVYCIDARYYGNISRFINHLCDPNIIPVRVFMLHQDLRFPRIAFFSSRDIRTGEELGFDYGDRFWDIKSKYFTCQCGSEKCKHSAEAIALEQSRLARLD
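Using a bead-based AlphaScreen, monomethylated H3K9 product from 2 h room-temperature reactions (G9a 20 nM, peptide 500 nM, SAM 20 uM) was detected with 0.5 ug/mL rabbit anti-H3K9me1 antibody.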
JMJD2E inh-1: JMJD2E demethylase inhibition by 8HQ compounds; shares compounds with BAZ2B block; JMJD2E demethylase, FDH-coupled NADH fluorescence; Potency, µM (doses to about 57 µM), for the others: top-dose activity, negative = inhibition, hits mostly inhibitors; 130 tested, 89% active; AID 493212
ME-1 growth: reduces ME-1 leukemia cell proliferation; 140 tested, 20% active; Potency, µM (highest dose often 56.1 µM), for inactives: at the highest dose activity change, negative = inhibition, hits mostly inhibitors; AID 504370; shares compounds with BAZ2B block; ME-1 cell proliferation, ATP luminescence, 48 h
JMJD2E inh-2: confirmation of inhibitors of human JMJD2E demethylase | 140 tested, 93% active | Potency, µM (highest dose often 56.8 µM), inactives show at the highest dose activity change, negative = inhibition, usual class: inhibitors | shares compounds with JMJD2A Tudor | AID 2677 | Recombinant JMJD2E, FDH-coupled NADH fluorescence (FDH is formaldehyde dehydrogenase)
FDH inh: FDH (Pseudomonas putida) inhibition counter-screen; 140 tested, 10% active; Potency, µM (top dose mostly 56.7 µM), without a hit: at the highest dose activity, negative = inhibition, actives largely listed as inhibitors; FDH enzyme assay, NADH fluorescence kinetic; shares compounds with JMJD2A Tudor
JMJD2E MS inh: blocks demethylation by human JMJD2E in a MALDI-TOF-MS assay; shares compounds with JMJD2A Tudor; recombinant JMJD2E demethylation, MALDI-TOF-MS; Potency, µM, usual class: inhibitors; 45 tested, 90% active;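 active = compounds whose IC50 for blocking JMJD2E demethylation is below 100 µM; inconclusive = dose dependent effect but IC50 above 100 µM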
TbPYK confirm: Trypanosoma brucei pyruvate kinase inhibition, cherry-pick confirmation | Potency, µM (doses to about 76.9 µM), for the others: top-dose activity change, negative = inhibition, hits mostly inhibitors | recombinant TbPYK, Kinase-Glo ATP luminescence | shares compounds with PLK1 PBD block | 890 tested, 67% active; note: potency is the fitted concentration of half-maximal effect; % is set by controls: 0 for no effect and ±100 for the full control effect; nearly all actives have a fitted effect of over 70% in size
TbPYK orthogonal: orthogonal confirmation of Trypanosoma brucei pyruvate kinase inhibitors | shares compounds with PLK1 PBD block | recombinant TbPYK, ADP-Glo luminescence, 60 min | Potency, µM (highest dose often 76.9 µM), inactives show at the highest dose activity change, negative = inhibition, usual class: inhibitors | 890 tested, 62% active; note: potency is the fitted concentration of half-maximal effect; % is set by controls: 0 for no effect and ±100 for the full control effect; nearly all actives have a fitted effect of over 75% in size
* marks the source's active call; other numbers are inactive results; ? = inconclusive; . = no result shown; [ ] = another dose, or the depositor's remark. Unless noted, calls come from the whole dose curve; as a rule, active = well fitted curve in the direction sought with a large enough effect; inconclusive = small, poorly fitted or top-dose-only effect, or another doubt; inactive = no such curve, though single readings can be large; an effect the other way counts as inactive or inconclusive.

SMILES | PLK1 PBD block | HP1b chromo inh | Sfp inh | JMJD2A Tudor | BAZ2B block | G9a block | JMJD2E inh-1 | JMJD2E inh-2 | FDH inh | JMJD2E MS inh | others
NC(=O)c1ccc(O)c2ncccc12 | . | . | . | 12.6µM* | . | . | 4.57µM* | 4.57µM* | -9.1% | 89.6*
Oc1ccc(Oc2ccccc2F)c2cccnc12 | . | . | . | 50.1µM* | . | . | 8.91µM* | 12.9µM* | -9.1% | 16.8*
O=C(O)c1ccnc2c(O)cccc12 | . | . | . | . | 1.78µM* | 43.4%[12.7 µM] | 1.45µM* | 1.45µM* | . | 8.19*
CCOC(=O)CSc1nnc(-c2cc(OC)c(OC)c(OC)c2)o1 | 0.2% | 76.7% | 0.3% | 1.4% | -8.6% | . | . | . | . | .
O=S(=O)(NCc1ccccc1F)c1ccc(O)c2ncccc12 | . | . | . | . | . | . | 22.9µM* | 18.2µM* | -36.4% | .
CC1=NN(c2ccccc2)C(=O)/C1=C/C=C/c1ccc(N(C)C)cc1 | 0.3% | 2.51µM* | -7.3% | 2.51µM* | 2µM* | 2µM* | . | . | . | . | ME-1 growth=?;TbPYK confirm=25.1µM*;TbPYK orthogonal=10.8%
Oc1ccc(COc2ccccc2Cl)c2cccnc12 | . | . | . | 79.4µM* | . | . | 12.6µM* | 12.6µM* | -27.3% | .
Cc1ccc(O/C=C2/Nn3c(nnc3-c3cc(-c4ccccc4)n[nH]3)S2)cc1 | . | 6.7%[57 µM] | . | -15.4%[57.1 µM] | . | . | . | . | . | .
O=C(N=C1SC2CS(=O)(=O)CC2N1c1cccc(Cl)c1Cl)C1CCCO1 (stereo unspecified) | -9.4% | 19.9% | 6.0% | 4.3% | -3.5% | ? | . | . | . | .
Oc1ccc(CCc2ccccc2)c2cccnc12 | . | . | . | 44.7µM* | . | . | 7.08µM* | 9.13µM* | 9.1% | 89.5*
O=C(NCc1ccccc1)c1cnc2sc(N3CCCC3)nn2c1=O | . | ? | . | -18.7% | -2.4% | 12.4%[59 µM] | . | . | . | .
COc1ccc(C(C#N)=Cc2ccc(NC(C)=O)cc2)cc1 | 3.4% | 10.4%[57 µM] | . | 3.4% | . | . | . | . | . | .
O=C(Nc1ccccc1F)c1ccc(O)c2ncccc12 | . | . | . | . | 20µM* | 2.3%[12.7 µM] | 28.9µM* | 35.5µM* | . | 40.7*
COc1ccc(/C(O)=C2/C(=O)C(=O)N(c3ncccn3)C2c2ccc(F)cc2)cc1 (stereo unspecified) | -6.4% | 37.6% | 13.1% | -14.0% | -13.6% | -47.2% | . | . | . | .
COc1cccc(CNc2nc(Cl)nc3nc[nH]c23)c1 | . | 29.4% | . | -10.6% | . | . | . | . | . | .
CCc1ccccc1N(C(=O)c1snc(C(N)=O)c1N)C(C(=O)NCC1CCCO1)c1ccc(C)o1 (stereo unspecified) | -0.3% | 19.4% | 1.8% | -4.0% | -16.6% | 10.4% | . | . | . | .
CC(C)(CNC(=O)c1ccc(S(=O)(=O)Nc2ccc(Cl)cc2)cc1)N1CCOCC1 | -4.4% | 32.0% | . | -13.4% | -0.8% | 21.4%[2.33 µM] | . | . | . | .

From PubChem
